Data reported in PubChem BioAssay.
Activity calls are given as the source filed them.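 Rule for the calls, unless noted: active = visual image review flags a hit and inhibition of aggregation exceeds 20%; inconclusive = visual hit but inhibition at or below 20%; inactive = no hit on visual image review.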

What was measured:
[1] = inhibitors of TNFa-induced NFkB p65 translocation, primary screen, imaging, HUVEC, MLSMR starter and 10KST1 sets (AID 438;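 active = inhibition above 20% together with a positive visual image hit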;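 note: compound added about 3h40 before a 20 min TNFalpha stimulation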;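 for inhibition: signal is the nuclear over cytoplasmic p65 intensity ratio per well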); conditions: HUVEC TNFa-induced p65 nuclear translocation; cell count: measured here: nuclei count (cytotoxicity indicator), at 2.08 µM; inhibition: at 2 µM, stronger effect = higher value, 0% TNFa-plus-vehicle, 100% no-TNFa wells
[2] = reduction of polyQ htt aggregates in cells – imaging, exon1htt(103Q)mCFP cells, high-content imaging, primary screen (AID 483); conditions: exon1htt(103Q)mCFP cell line, aggregate imaging, at 2 µM; inhibition of aggregation: stronger effect = higher value; nuclei count: measured here: cell count, toxicity;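 note: compound exposure lasted 3 days before fixation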;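 for nuclei count: percent of the per-plate median nuclei count of sample wells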
[3] = endothelial E-selectin expression blockers – imaging, HUVEC, immunofluorescence, MLSMR starter and 10KST1 sets, primary screen (AID 487;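 active = visually confirmed hit in the image check and inhibition above 20%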;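 for inhibition: signal is fraction of cell area covered by stained E-selectin grains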;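 for nuclei count: 100% = median nuclei count of all wells on the same plate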); conditions: HUVEC TNFalpha-induced E-selectin immunofluorescence imaging, at 2 µM; inhibition: stronger effect = higher value; nuclei count: measured here: cell number, toxicity
[4] = target: Voltage-gated potassium channel subunit beta-2 (Rattus norvegicus) (UniProt P62483); assay: inhibitors of rat Kvbeta2 reductase activity – biochemical, NADPH fluorescence, primary screen (AID 622;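 active = fluorescence slope higher than the sample average by over 3 SD, cut at about -0.22 in these data, passing the limit was not always enough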;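 note: slope of raw intensity against log time taken from 70 to 1610 s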); conditions: recombinant KvBeta, 4-cyanobenzaldehyde reduction, at 10 µM, stronger effect = higher value
[5] = target: Voltage-gated potassium channel subunit beta-2 (Rattus norvegicus) (UniProt P62483); assay: enhancers of rat Kvbeta2 NADPH turnover – biochemical, NADPH fluorescence, primary screen (AID 623;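 active = NADPH fluorescence slope more negative than the mean of all samples by about 3 SD, 99.7% confidence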;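 note: fluorescence intensity change per second fitted from 20 to 320 s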); conditions: Recombinant KvBeta, NADPH fluorescence decrease slope, 10 min; at 10 µM; stronger effect = lower value
[6] = target: Alpha-2C adrenergic receptor (Homo sapiens) (UniProt P18825); assay: compounds altering alpha2C-coupled GIRK flux – cell-based, HEK293 alpha2C/GIRK1/2, thallium flux, primary screen (AID 624;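 active = fluorescence slope after compound addition differing from the mean of all screened samples at 99.7% confidence, in either direction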;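 note: slope of fluorescence ratio to pre-addition baseline per second over 15 to 24 s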); conditions: thallium flux BTC fluorescence, at 10 µM, actives lie on both sides
[7] = blockers of RIG-like receptor reporter activation – cell-based, Sendai virus stimulus, luciferase, 10K MLSCN set, TLR/RLR signaling modifier project, primary screen (AID 602276;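 active = inhibition at or above 50% at 10 µM; inactive = inhibition below 50%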;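 note: firefly luciferase from ISG56 promoter only with Renilla not read in this screen; 0% = Sendai virus plus DMSO and 100% = medium plus DMSO without virus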); conditions: HEK293 RL24 IRF3 luciferase reporter, at 10 µM, stronger effect = higher value
[8] = TLR3 IRF3 reporter activation blockers – cell-based, poly I:C stimulus, luciferase, 10K MLSCN set, primary screen (AID 602277;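 active = inhibition of the reporter signal at or above 50%; inactive = inhibition below 50%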); conditions: HEK293-TLR3 RL24 IRF3 luciferase reporter, at 10 µM, stronger effect = higher value

Alpha-2C adrenergic receptor (Homo sapiens), sequence (P18825 whole entry, looked up): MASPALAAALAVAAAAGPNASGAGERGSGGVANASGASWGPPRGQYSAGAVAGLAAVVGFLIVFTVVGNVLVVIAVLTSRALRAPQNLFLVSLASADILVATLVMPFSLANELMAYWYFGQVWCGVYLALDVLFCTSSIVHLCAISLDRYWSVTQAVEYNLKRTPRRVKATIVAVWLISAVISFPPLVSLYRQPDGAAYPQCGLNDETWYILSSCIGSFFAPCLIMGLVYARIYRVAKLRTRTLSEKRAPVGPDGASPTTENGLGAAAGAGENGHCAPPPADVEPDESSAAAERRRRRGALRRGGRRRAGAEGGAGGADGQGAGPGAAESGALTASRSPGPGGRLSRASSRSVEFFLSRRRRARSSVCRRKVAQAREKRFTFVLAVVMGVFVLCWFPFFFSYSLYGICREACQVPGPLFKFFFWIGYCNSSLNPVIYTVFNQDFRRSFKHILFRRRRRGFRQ
Voltage-gated potassium channel subunit beta-2 (Rattus norvegicus), sequence (P62483 whole entry, looked up): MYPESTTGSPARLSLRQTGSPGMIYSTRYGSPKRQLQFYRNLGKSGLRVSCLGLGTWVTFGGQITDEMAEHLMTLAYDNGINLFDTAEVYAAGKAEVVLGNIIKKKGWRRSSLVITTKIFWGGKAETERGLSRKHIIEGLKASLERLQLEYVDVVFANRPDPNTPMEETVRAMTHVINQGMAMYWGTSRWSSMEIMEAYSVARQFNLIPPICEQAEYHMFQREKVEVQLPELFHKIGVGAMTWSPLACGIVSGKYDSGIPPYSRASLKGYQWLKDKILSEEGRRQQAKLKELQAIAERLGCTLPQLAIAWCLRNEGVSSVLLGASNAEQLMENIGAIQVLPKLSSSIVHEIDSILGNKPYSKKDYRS

Row | SMILES | cell count [1] | inhibition [1] | inhibition of aggregation [2] | nuclei count [2] [%] | inhibition [3] | nuclei count [3] [%] | fluorescence slope [4] | NADPH fluorescence slope [5] | slope [6] | inhibition [7] | inhibition [8]
1 | COc1ccc(-c2cc3n(n2)CCc2nc4ccccc4n2-3)cc1 | 415 | -32.3% (inactive) | 30.7% (inactive) | 123 | 37% (inactive) | 127 | -0.433 (inactive) | -1.6e-05 (inactive) | 0.00599 (inactive) | 12.2% (inactive) | -17.1% (inactive)
2 | O=C(c1ccco1)N1CCN(C(=O)c2sccc2-c2ccccc2)CC1 | 310 | 20.7% (inactive) | 7.1% (inactive) | 90 | -74.7% (inactive) | 115 | -0.581 (inactive) | 2.3e-06 (inactive) | 0.0052 (inactive) | -5.94% (inactive) | 4.34% (inactive)
3 | O=C(NCCc1c[nH]c2ccccc12)c1cnc2n(c1=O)CCS2 | 532 | 6.3% (inactive) | -8.9% (inactive) | 103 | -35.9% (inactive) | 90.6 | -0.547 (inactive) | -2.5e-05 (inactive) | 0.00796 (inactive) | -48.8% (inactive) | -79.3% (inactive)
4 | CCOC(=O)C1=C(c2ccccc2)NC(=O)NC1c1ccc(N(C)C)cc1 (centres undefined) | 363 | -0.5% (inactive) | 14.6% (inactive) | 86.7 | -131% (inactive) | 118 | -0.439 (inactive) | -4.5e-05 (inactive) | 0.00395 (inactive) | 12.6% (inactive) | 29.3% (inactive)
5 | O=C(Cn1ncc2c1-c1ccccc1OC2)N1CCc2ccccc21 | 678 | 4.4% (inactive) | 10.6% (inactive) | 84.5 | 4.3% (inactive) | 108 | -0.587 (inactive) | 6e-06 (inactive) | 0.00757 (inactive) | 5.8% (inactive) | 1.51% (inactive)
6 | COCCNC(=O)CN1CCN(C(c2ccccc2)c2ccccc2)CC1 | 240 | -6.6% (inactive) | 18.2% (inactive) | 77.7 | -7.5% (inactive) | 86.9 | -0.556 (inactive) | -4.9e-05 (inactive) | 0.00771 (inactive) | -12.4% (inactive) | -6.81% (inactive)
7 | O=C(NCCC1=CCCCC1)C1CC(=O)N(C2CCCCCC2)C1 (centres undefined) | 645 | -4.4% (inactive) | -46.5% (inactive) | 45.9 | -41.7% (inactive) | 126 | -0.367 (inactive) | -6.2e-05 (inactive) | 0.00623 (inactive) | 5.65% (inactive) | 27.5% (inactive)
8 | O=S(=O)(c1ccccc1)N1CCN(S(=O)(=O)c2ccccc2)C1 | 281 | 5.1% (inactive) | -0.4% (inactive) | 95 | -60.7% (inactive) | 96.4 | -0.337 (inactive) | -5.3e-05 (inactive) | 0.00677 (inactive) | 10.4% (inactive) | 13.2% (inactive)
9 | CC(=O)O[C@H]1CSC[C@H]1NC(=O)c1ccccc1 | 467 | 10.9% (inactive) | 9.1% (inactive) | 96.2 | 21.9% (inactive) | 111 | -0.509 (inactive) | -1.7e-05 (inactive) | 0.00411 (inactive) | 16.6% (inactive) | 16.9% (inactive)
10 | O=C(NC1CCCc2ccccc21)c1ccc(CNc2c(N3CCOCC3)c(=O)c2=O)cc1 (centres undefined) | 644 | -3.4% (inactive) | 36.3% (active) | 51.3 | -52.7% (inactive) | 108 | -0.55 (inactive) | -2.5e-06 (inactive) | 0.00556 (inactive) | 12.8% (inactive) | 27% (inactive)
11 | CN1/C(=C\C(=O)C(F)F)C(C)(C)c2ccccc21 | 296 | 3.5% (inactive) | -24% (inactive) | 104 | 17.2% (inactive) | 116 | -0.504 (inactive) | 1.6e-05 (inactive) | 0.00399 (inactive) | 20.8% (inactive) | 17.4% (inactive)
12 | O=S(=O)(NC1CCCC1)c1ccccc1Cl | 739 | -7.3% (inactive) | -2.5% (inactive) | 111 | -21.2% (inactive) | 116 | -0.455 (inactive) | -3.7e-05 (inactive) | 0.00495 (inactive) | 7.42% (inactive) | 15.4% (inactive)
13 | COc1ccc(NC(=O)CCS(=O)(=O)c2ccc(OC)cc2)cc1 | 401 | -2.5% (inactive) | 20.3% (inactive) | 84.3 | -24% (inactive) | 101 | -0.539 (inactive) | -8.1e-06 (inactive) | 0.00539 (inactive) | -3.69% (inactive) | -1.71% (inactive)
14 | COc1c(Br)cc2c(C)c(C(=O)O)oc2c1Br | 472 | 3.5% (inactive) | -9.2% (inactive) | 95.6 | -26.9% (inactive) | 112 | -0.443 (inactive) | -0.000118 (inactive) | 0.00602 (inactive) | 9.89% (inactive) | 18.8% (inactive)
15 | O=C(O)c1cccc(S(=O)(=O)N2CCOCC2)c1 | 378 | -0.6% (inactive) | 12.5% (inactive) | 95.2 | 20.2% (inactive) | 99.4 | -0.472 (inactive) | -0.000388 (inactive) | 0.00562 (inactive) | -16% (inactive) | -15.1% (inactive)
16 | Cc1ccc(NC(=O)C2CCCN(S(=O)(=O)c3cnc[nH]3)C2)c(Br)c1 (centres undefined) | 601 | 10.1% (inactive) | -33.6% (inactive) | 82.3 | 12.8% (inactive) | 108 | -0.543 (inactive) | -6.4e-05 (inactive) | 0.00566 (inactive) | 3.4% (inactive) | -7.13% (inactive)
17 | COc1ccc(S(=O)(=O)Nc2ccc(F)c(Cl)c2)cc1OC | 657 | -18.6% (inactive) | -7.4% (inactive) | 111 | 57.8% (inactive) | 63 | -0.431 (inactive) | -2e-05 (inactive) | 0.00392 (inactive) | 12.4% (inactive) | 35.2% (inactive)
18 | CC(=O)c1c(C)[nH]c(C(=O)Nc2c(C)n(C)n(-c3ccccc3)c2=O)c1C | 418 | 2% (inactive) | -7.3% (inactive) | 112 | -137% (inactive) | 111 | -0.493 (inactive) | -2.7e-05 (inactive) | 0.00389 (inactive) | 17.1% (inactive) | 21.5% (inactive)
19 | c1ccc2c(c1)CNC1(CCCCC1)C2 | 362 | -3.4% (inactive) | 13% (inactive) | 114 | -2.1% (inactive) | 103 | -0.552 (inactive) | 2.5e-05 (inactive) | 0.00453 (inactive) | 13.3% (inactive) | 14.2% (inactive)
